Assay outcomes (PubChem BioAssay)
Hits are enriched below; roughly 2.8% of the tested compounds scored in any of these assays.
WRN helicase inh – qHTS for Inhibitors of WRN Helicase | WRN helicase unwinding, fluorescent forked duplex, kinetic | Potency, µM (top dose mostly 114 µM), inactives show at the highest dose activity change, negative = inhibition, usual class: inhibitors | actives 0.46% (n = 360,000) | AID 651768, 2012; also: potency is read from the fitted curve at half-maximal effect; % is scaled to controls: 0 for no effect and ±100 for the full control effect; nearly all actives have a fitted effect of over 55% in size
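Kinetic red-fluorescence monitoring (525/598 nm) tracks WRN helicase activity after 100 nM fluorophore-quencher forked duplex and 2 mM ATP are added to 20 nM enzyme pretreated 15 min at room temperature with compound.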
PI5P4Ka inh – qHTS for Inhibitors of phosphatidylinositol 5-phosphate 4-kinase (PI5P4K) | actives 1.2% (n = 330,000) | Phosphatidylinositol 5-phosphate 4-kinase type-2 alpha (Homo sapiens), P48426 | PI5P4Kalpha enzyme, ADP-Glo luminescence, 60 min; hits give low values | max response, %; active = max response of -50% or lower; inconclusive = between -30% and -50%; inactive = -30% or higher; also: value at the top dose of about 77 µM; % is scaled to controls: 0 for no effect and ±100 for the full control effect
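ADP-Glo luminescence end-point read after a 60 min room-temperature kinase reaction of PI5P4Kalpha plus substrate, initiated with ATP at 5 microM final. Buffer: 0.038 M HEPES pH 7.4, EGTA, 0.1% CHAPS, 5% DMSO.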
Pol eta inh – qHTS for Inhibitors of Polymerase Eta; recombinant Pol eta, fluorescent DNA replication assay; Potency, µM (series often up to 114 µM), for the others: top-dose activity change, negative = inhibition, actives largely listed as inhibitors; actives 1.2% (n = 390,000); DNA polymerase eta (Homo sapiens), Q9Y253; also: potency is read from the fitted curve at half-maximal effect; % is scaled to controls: 0 for no effect and ±100 for the full control effect
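Fluorescent replication assay: 50 nM final substrate added after a 15 min room-temperature compound preincubation with 10 nM enzyme. Signal taken at 0 min and again at 10 min.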
POLI inh – qHTS for Inhibitors of Polymerase Iota; Pol iota fluorescent replication assay, 10 min; DNA polymerase iota (Homo sapiens), Q9UNA4; Potency, µM (titrated, usually from 115 µM), for inactives: top-dose activity, negative = inhibition, hits mostly inhibitors; actives 1% (n = 390,000); also: potency is read from the fitted curve at half-maximal effect
Target sequence (Q9UNA4 whole entry, looked up): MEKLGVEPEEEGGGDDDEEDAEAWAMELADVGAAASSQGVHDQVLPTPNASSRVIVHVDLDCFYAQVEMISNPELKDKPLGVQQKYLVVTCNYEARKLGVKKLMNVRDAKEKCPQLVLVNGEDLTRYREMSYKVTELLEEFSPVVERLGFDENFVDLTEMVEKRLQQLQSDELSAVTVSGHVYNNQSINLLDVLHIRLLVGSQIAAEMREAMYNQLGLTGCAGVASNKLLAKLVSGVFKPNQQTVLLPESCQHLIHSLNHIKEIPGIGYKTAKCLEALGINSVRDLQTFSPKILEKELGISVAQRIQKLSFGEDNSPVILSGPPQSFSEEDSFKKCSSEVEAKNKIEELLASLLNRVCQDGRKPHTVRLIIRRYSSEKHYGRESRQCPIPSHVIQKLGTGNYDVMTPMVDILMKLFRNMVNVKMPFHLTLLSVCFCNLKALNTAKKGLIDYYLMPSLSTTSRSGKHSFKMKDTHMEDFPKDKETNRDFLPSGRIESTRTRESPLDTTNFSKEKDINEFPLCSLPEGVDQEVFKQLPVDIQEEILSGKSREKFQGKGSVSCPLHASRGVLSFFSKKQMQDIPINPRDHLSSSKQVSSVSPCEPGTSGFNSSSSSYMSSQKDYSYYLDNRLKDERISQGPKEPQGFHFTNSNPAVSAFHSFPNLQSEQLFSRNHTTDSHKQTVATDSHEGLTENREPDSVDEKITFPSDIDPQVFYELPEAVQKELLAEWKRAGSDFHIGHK
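Fluorescent replication assay read twice, at 0 min and 10 min after adding 50 nM (final) substrate. Enzyme (10 nM) and compounds were first incubated 15 min at room temperature; enzyme-free buffer wells were negative controls.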
POLK inh – qHTS for Inhibitors of Polymerase Kappa. DNA polymerase kappa (Homo sapiens), Q9UBT6. purified Pol kappa, fluorescent DNA synthesis assay, 10 min. Potency, µM (highest dose often 107 µM), for inactives: at the highest dose activity, negative = inhibition, most hits filed as inhibitors. actives 0.53% (n = 400,000). AID 588579, 2011; also: potency is read from the fitted curve at half-maximal effect; % is scaled to controls: 0 for no effect and ±100 for the full control effect
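10 nM Pol kappa preincubated 15 min at room temperature with compounds, then reaction started with substrate at 50 nM final. Fluorescence read kinetically at 0 and 10 min; buffer-only wells served as negative control.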
POLB inh – qHTS Assay for Inhibitors of DNA Polymerase Beta | AID 485314, 2010 | actives 1.3% (n = 340,000) | Potency, µM (top dose mostly 114 µM), for inactives: at the top dose activity change, negative = inhibition, usual class: inhibitors | P06746 | Pol beta primer extension/strand displacement, fluorescence kinetic; also: potency is read from the fitted curve at half-maximal effect; % is scaled to controls: 0 for no effect and ±100 for the full control effect
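Values derive from four-parameter Hill fits of normalized kinetic data: reads at 0 and 10 min following addition of 50 nM substrate to 10 nM Pol beta preincubated 15 min with compound.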
Numbers without * were called inactive; ? = inconclusive; / = not tested or not shown; [ ] = remark or other dose. Unless noted, calls follow the shape of the dose curve; as a rule, active = well fitted curve in the direction sought with a large enough effect; inconclusive = small, poorly fitted or top-dose-only effect, or another doubt; inactive = no such curve, though single readings can be large; an effect the other way counts as inactive or inconclusive.

SMILES	WRN helicase inh	PI5P4Ka inh	Pol eta inh	POLI inh	POLK inh	POLB inh
O=C(N/N=C/c1ccco1)c1cccc(S(=O)(=O)Nc2ccccc2Cl)c1	?	-25	20µM*	45µM*	?	22µM*
Cc1ccc(-c2ccc(S(=O)(=O)Nc3cccnc3)cc2)cc1	-7%	-1	-21%	54%	-6%	50µM*
COc1cc(/C=C(\C#N)c2ccccn2)cc(OC)c1O	-18%	-3	5%	-14%	-8%	-21%
C#CCCc1cocc1/C=[N+](\[O-])c1ccc(C(=O)OCC)cc1	-9%	?	3%	35µM*	?	/
COc1ccc([C@H]2C[C@@H](O)[C@H](n3cc(COC(=O)c4ccccc4)nn3)CN2CC2CCCCC2)cc1	-10%	10	-12%	/	/	/
COc1ccc(C2SCC(=O)N2c2ccccc2)cc1 (stereo unspecified)	-1%	-1	4%	-4%	5%	2%
Cc1ccc(NC(=O)Cn2nnc(C(=O)NCCc3ccccc3)c2N)cc1	/	/	-30%	?	?	16µM*
Cc1ccc(C2NC(=S)NC3=C2C(=O)CCC3)cc1 (stereo unspecified)	-14%	3	-11%	58%	2%	-19%
Nc1nnnn1/N=C/c1ccccc1C(F)(F)F	-33%	-56*	-14%	-5%	-11%	16%
COc1ccc(S(=O)(=O)Nc2ccccn2)cc1C(=O)Nc1ccccc1	-22%	-8	-19%	14%	-5%	29%
CCOC(=O)C1CCN(c2nc(C)cc(C)c2C#N)CC1	-4%[57.1 µM]	0	-5%	18%	-3%	1%
O=C(N/N=C/C=C/c1ccco1)c1cnccn1	-30%	-2	?	?	-24%	-14%
Cc1ccc(C(C)C)c(OCC(=O)NC2CCN(C)CC2)c1	-2%	8	-1%	0%	2%	20%
N/C(=N\N=C\c1ccnc2ccccc12)SC1CC(=O)N(c2ccc(Br)cc2)C1=O (stereo unspecified)	0%	0	25µM*	3%	-5%	?
Cc1nn(CC(=O)NCc2cccc(Br)c2)c(=O)c2c1sc1ccccc12	/	/	-10%	7%	-4%	6.3µM*
COC(=O)[C@H](CC(C)C)NC(=O)c1ccc(NC[C@@H](N)CS)cc1-c1cccc2ccccc12	/	/	/	/	-5%[60.1 µM]	/
CC/C=C\[C@H](O)[C@H](O)C1=C(C)C(=O)[C@]2(O1)C(=O)N[C@@](OC)(C(=O)c1ccccc1)C2O (stereo partly specified)	0%	0	1%	?	?	35µM*
CCN(CC)c1ccc(/C=C/c2ccc3ccc(OC)cc3[n+]2CC)cc1	56µM*	-15	-22%	?	-2%	-24%
COc1ccccc1NC(=O)c1ncn(-c2ccccc2)n1	/	/	/	89µM*	-7%	5%
c1coc(-c2nn3c(-c4ccco4)nnc3s2)c1	?	-62*	?	?	?	28µM*
C[C@H]1CN([C@@H](C)CO)S(=O)(=O)c2ccc(Br)cc2O[C@H]1CN(C)C(=O)Cc1ccncc1	-2%	2	/	/	/	/
Clc1ccc(-c2csc(N/N=C/c3cccnc3)n2)c(Cl)c1	-33%	4	-18%	111%	-25%	79µM*
O=C(/C=C/c1ccco1)Nc1cc(Cl)ccc1C(=O)O	-36%	?	10µM*	?	?	22µM*
Cc1ccc(-c2ccc(=O)n(CCC(=O)NCCc3ccccc3)n2)cc1	/	/	-1%	6%	2%[60.1 µM]	-27%
Nc1cccn2c(-c3ccc(Cl)c(Cl)c3)cnc12	-19%	-18	-4%	13µM*	-13%	-14%
SMILES	WRN helicase inh	PI5P4Ka inh	Pol eta inh	POLI inh	POLK inh	POLB inh
COc1cccc(C(=O)OCC(=O)Nc2ccc(N3CCOCC3)cc2)c1	5%	-6	-17%	16%	-9%	/
CCOc1cc(/C=C2\C(=O)N(c3cccc(C(=O)O)c3)N=C2C(F)(F)F)ccc1OCC(=O)Nc1ccccc1OC	/	/	/	/	/	20µM*
Cc1ccc(-n2cnc3cc(C(=O)NCc4ccccc4Cl)ccc32)c(C)c1	/	/	-12%	-26%	-10%[60.1 µM]	5%
COc1ccc(NC(=O)c2cc(OCCCN(C)C)nn2Cc2ccccc2)cc1	/	/	/	/	-3%[60.1 µM]	/
CCCS(=O)(=O)N1CCN(S(=O)(=O)c2ccccc2[N+](=O)[O-])CC1	5%	3	0%	24%	5%	3%
Cc1ccc(S(=O)(=O)CCC(=O)Nc2ccc(Br)cc2C)cc1	/	/	1%	-2%	1%	33%
Cc1ccc2c(c1)Oc1ccc([N+](=O)[O-])cc1C(=O)N2	9%	0	4%	26%	-8%	34%
CC(C)Cn1c(N)c(C(=O)COC(=O)c2cccn2C)c(=O)n(C)c1=O	0%	-1	-4%	41%	-21%	/
Cc1cc(C)c(Nc2n[nH]c(=S)s2)cc1C	5%	-90*	3%	/	/	/
CCCc1nc2sc3c(SCC(=O)NCc4ccco4)ncnc3c2c2c1CCC2	40µM*	/	14µM*	?	28µM*	10µM*
CC1=C(C(=O)N2CCOCC2)CC(CC(=O)NC2CCCC2)C(=O)N1Cc1ccccc1 (stereo unspecified)	6%	-1	-19%	/	/	/
Cc1cc(C)c2c(=O)n(CC(=O)Nc3ccc(Cl)cc3)sc2n1	0%	-64*	-7%	-12%	-5%	-12%
CC(C)c1onc(-c2c(Cl)cccc2Cl)c1COc1ccc(/C=C/c2cccc(C(=O)O)c2)c(Cl)c1	/	/	/	/	30µM*	/
Cc1cccc(NS(=O)(=O)c2cc(C(=O)NCCC3=CCCCC3)ccc2Cl)c1	-15%	/	-21%	109%	-1%	-1%
CCOc1ccc2[nH]c(=O)c(CN(Cc3nnnn3Cc3ccco3)C3CCCCC3)cc2c1	-16%	1	1%	6%	-13%	20µM*
O=C1C(Cl)=C(Nc2ccc3cn[nH]c3c2)C(=O)c2ccccc21	-35%	-87*	50µM*	?	-25%	?
O=C1/C(=C\c2ccc(O)c(O)c2)Oc2cc(O)ccc21	/	/	/	/	4.7µM*	/
CN(C)CCCCCCNc1nccc(N2CCN(C)CC2)n1	/	/	/	89%	-1%	/
